# Assay results from PubChem BioAssay AID720517 (National Center for Advancing Translational Sciences (NCATS), 2013).
# Records with an inconclusive call do not appear. A call without a number means that no potency is given here. Calls of active or inactive are those of the source. The call rests on the fitted dose curve; in most records, active means well fitted activation curve with a large enough effect; inconclusive means small, poorly fitted or top-dose-only effect; inactive means flat fitted curve, though single readings scatter.
# Test: qHTS for Inhibitors of Cell Surface uPA Generation: FP59 Counterscreen for Cherry-picked Compounds
# Details: FP59 anthrax toxin cytotoxicity counterscreen, cells; series mostly up to 115 µM
row,SMILES,Potency
1,O=C(CSc1ccc(Cl)cc1)N1CCCC1,inactive
2,C=C(C(=O)O)C1CCC2(C)CCCC(C)(O)C2C1 (stereo unspecified),inactive
3,CC(C)CN(C(=O)CN1CCC(C)CC1)c1c(N)n(CC(C)C)c(=O)[nH]c1=O,inactive
4,CCOC(=O)N1CCc2c(sc3nc4n(c(=O)c23)N=C(C)CS4)C1,inactive
5,C/C=C/C(=O)Nc1cccc(C2=NOC3(C2)C[C@@H](C(N)=O)N(C(=O)c2cc([N+](=O)[O-])cc([N+](=O)[O-])c2C)C3)c1 (stereo partly specified),inactive
6,CCSC1=NCCN1S(=O)(=O)c1ccc(Cl)cc1,inactive
7,Cn1c(=O)n(CC(=O)O)c(=O)c2c1nc1n2CCCN1CCc1ccccc1,inactive
8,CCN1CCN(Cc2ccc(NC(=O)c3cc(NC(=O)c4cncc(-c5cccs5)c4)cc(OC)c3)cc2C(F)(F)F)CC1,inactive
9,COc1ccc(CC(=O)Nc2nc(C)cs2)cc1OC,inactive
10,O=C(CCCOc1ccc(Cl)cc1Cl)NCc1ccncc1,inactive
11,CC(=O)c1ccc(NC(=O)Nc2ccc(Br)cc2C)cc1,inactive
12,CC1C2=C(CC(C)(C)CC2=O)NC2=C1C(=O)CC(C)(C)C2,inactive
13,CC(C)(C)OC(=O)C[C@@H]1C/C=C\C[C@@H](CC(=O)N(CCO)Cc2ccccc2)C(=O)N[C@H](Cc2c[nH]c3ccccc23)COC1=O,inactive
14,COc1cc(CN2CCN(S(=O)(=O)c3ccccc3)CC2)cc(OC)c1OC,inactive
15,COc1cccc(NC(=O)CN(C)C(=O)c2csc3c2CCCC3)c1,inactive
16,CC1=C(C(=O)OCc2ccccc2)C(c2cccc([N+](=O)[O-])c2)NC(=O)N1 (stereo unspecified),inactive
